The source of these data is PubChem BioAssay.

“And” between values parts separate entries of the source, which are not always exact repeats. Equal entries are not always repeated. For some assays here: Entries with a potency or affinity are not part of this list. The source holds several records for some structures; these can differ, active in one and inactive in another. The source made the active and inactive calls. Unless noted, how the calls were made is not given here.

Experiment [1] can be described thus: antimalarial activity against Dd2 strain (AID 2302;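 active means growth inhibition above 50% at the single 2 µM test dose, taken to imply half-maximal potency below 2 µM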;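 further: 0% = DMSO untreated growth and 100% = chloroquine plus artemisinin killed control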). Particulars: P. falciparum Dd2 in RBCs, LDH growth readout, 72 h; at 2 µM; stronger effect = higher value.
Experiment [2] in a line: HepG2 cytotoxicity, primary screen, cytotoxicity control for P. falciparum antimalarial project, cell-based, ATP luminescence (AID 2303;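 active means inhibition above 50%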;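 further: 0% = DMSO wells and 100% = digitonin-killed cells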). Conditions: HepG2 viability, 24-48 h, at 10 µM, stronger effect = higher value.
Experiment [3] addresses L-lactate dehydrogenase (Plasmodium falciparum (isolate CDC / Honduras)) (UniProt Q27743). As to the kind of experiment: PfLDH activity inhibition – cell lysate, 3D7 strain, counter-screen for P. falciparum growth inhibition project (AID 2304).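 Further: 0% = vehicle and 100% = reference inhibitor.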 Conditions: P. falciparum 3D7 crude extract, LDH APAD/NBT absorbance; at 2 µM; stronger effect = higher value.
Experiment [4] is described as follows: inhibition of 3D7 malaria parasite growth – strain 3D7 (AID 2306).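 Further: 0% = DMSO wells and 100% = chloroquine plus artemisinin control wells.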 Particulars: P. falciparum 3D7 erythrocytic growth, LDH absorbance, 72 h; at 2 µM; stronger effect = higher value.
Experiment [5] deals with Calcium-dependent protein kinase 1 (Plasmodium falciparum (isolate 3D7)) (UniProt P62344). Nature of the experiment: PfCDPK1 kinase inhibitors, biochemical, TCAMS library (AID 1159585; cut-off not given, nearly all actives have IC50 up to about 0.98 µM;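 further: inhibitors leave more ATP so luminescence rises with inhibition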). Particulars: recombinant PfCDPK1, Kinase-Glo ATP depletion luminescence.
Chain of Calcium-dependent protein kinase 1 (Plasmodium falciparum (isolate 3D7)) (P62344 whole entry, looked up): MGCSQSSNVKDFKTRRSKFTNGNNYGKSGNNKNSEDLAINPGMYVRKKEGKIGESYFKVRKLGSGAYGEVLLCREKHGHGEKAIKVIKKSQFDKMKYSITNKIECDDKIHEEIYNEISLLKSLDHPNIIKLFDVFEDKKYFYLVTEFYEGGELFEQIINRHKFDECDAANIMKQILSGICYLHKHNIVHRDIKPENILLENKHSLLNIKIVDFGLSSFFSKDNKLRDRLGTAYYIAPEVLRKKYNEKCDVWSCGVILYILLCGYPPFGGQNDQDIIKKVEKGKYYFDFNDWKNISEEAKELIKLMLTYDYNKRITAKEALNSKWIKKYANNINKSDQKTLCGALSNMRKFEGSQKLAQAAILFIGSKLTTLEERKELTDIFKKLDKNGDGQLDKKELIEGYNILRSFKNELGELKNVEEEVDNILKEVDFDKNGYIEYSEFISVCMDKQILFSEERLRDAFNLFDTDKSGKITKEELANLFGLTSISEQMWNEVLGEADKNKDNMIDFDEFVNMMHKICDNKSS
For experiment [6], the target named is Plasmodium falciparum protein kinase 6 (PK6, PF3D7_1337100) (UniProt Q8IDW1). As to the kind of experiment: PfPK6 kinase inhibitors, biochemical, TCAMS library (AID 1159586). Particulars: recombinant PfPK6, Kinase-Glo ATP depletion luminescence.
Chain of Plasmodium falciparum protein kinase 6 (PK6, PF3D7_1337100) (Q8IDW1 1-305): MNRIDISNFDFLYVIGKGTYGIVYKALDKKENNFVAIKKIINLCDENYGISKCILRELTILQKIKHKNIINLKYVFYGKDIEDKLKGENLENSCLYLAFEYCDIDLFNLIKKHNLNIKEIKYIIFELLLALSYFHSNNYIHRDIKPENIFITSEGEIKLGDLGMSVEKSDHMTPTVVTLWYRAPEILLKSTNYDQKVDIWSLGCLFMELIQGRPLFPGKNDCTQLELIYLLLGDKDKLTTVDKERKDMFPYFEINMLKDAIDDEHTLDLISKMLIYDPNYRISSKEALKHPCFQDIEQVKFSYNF
The target of experiment [7] is Protein kinase 7 (PK7), Plasmodium falciparum 3D7 (PF3D7_0213400) (UniProt Q7YTF7). Nature of the experiment: inhibition of Plasmodium PK7 catalytic activity – biochemical, TCAMS antimalarial set, Kinase-Glo luminescence (AID 1159587). Particulars: recombinant PfPK7, Kinase-Glo ATP depletion luminescence.
Chain of Protein kinase 7 (PK7), Plasmodium falciparum 3D7 (PF3D7_0213400) (Q7YTF7 1-343): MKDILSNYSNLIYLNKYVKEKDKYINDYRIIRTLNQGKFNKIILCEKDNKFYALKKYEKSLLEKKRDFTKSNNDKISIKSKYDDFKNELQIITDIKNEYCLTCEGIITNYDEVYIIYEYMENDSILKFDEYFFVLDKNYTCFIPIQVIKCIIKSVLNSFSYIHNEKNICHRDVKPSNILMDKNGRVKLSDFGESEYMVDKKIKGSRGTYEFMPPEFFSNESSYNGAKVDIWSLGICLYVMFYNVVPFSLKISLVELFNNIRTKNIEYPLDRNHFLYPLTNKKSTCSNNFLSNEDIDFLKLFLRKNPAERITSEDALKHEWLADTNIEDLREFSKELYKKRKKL
The target in experiment [8] is Calcium-dependent protein kinase 4 (Plasmodium falciparum (isolate 3D7)) (UniProt Q8IBS5). As to the kind of experiment: PfCDPK4 kinase inhibitors, biochemical, TCAMS library (AID 1159588; cut-off not given, nearly all actives have IC50 up to about 0.91 µM). Particulars: recombinant PfCDPK4, Kinase-Glo ATP depletion luminescence.
Chain of Calcium-dependent protein kinase 4 (Plasmodium falciparum (isolate 3D7)) (Q8IBS5 whole entry, looked up): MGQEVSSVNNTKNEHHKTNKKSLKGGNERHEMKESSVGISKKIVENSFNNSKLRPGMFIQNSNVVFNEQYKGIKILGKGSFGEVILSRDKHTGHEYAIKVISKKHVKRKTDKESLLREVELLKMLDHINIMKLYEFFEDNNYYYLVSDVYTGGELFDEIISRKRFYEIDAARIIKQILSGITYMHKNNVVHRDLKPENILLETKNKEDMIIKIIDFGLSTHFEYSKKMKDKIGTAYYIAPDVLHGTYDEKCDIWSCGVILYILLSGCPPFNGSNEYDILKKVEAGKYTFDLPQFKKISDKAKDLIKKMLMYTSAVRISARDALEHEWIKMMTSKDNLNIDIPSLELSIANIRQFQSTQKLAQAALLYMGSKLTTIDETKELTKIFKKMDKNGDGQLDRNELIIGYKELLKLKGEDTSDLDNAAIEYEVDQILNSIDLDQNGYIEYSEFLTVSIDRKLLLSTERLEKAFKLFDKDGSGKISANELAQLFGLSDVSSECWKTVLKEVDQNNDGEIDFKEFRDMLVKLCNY

Chain of L-lactate dehydrogenase (Plasmodium falciparum (isolate CDC / Honduras)) (Q27743 whole entry, looked up): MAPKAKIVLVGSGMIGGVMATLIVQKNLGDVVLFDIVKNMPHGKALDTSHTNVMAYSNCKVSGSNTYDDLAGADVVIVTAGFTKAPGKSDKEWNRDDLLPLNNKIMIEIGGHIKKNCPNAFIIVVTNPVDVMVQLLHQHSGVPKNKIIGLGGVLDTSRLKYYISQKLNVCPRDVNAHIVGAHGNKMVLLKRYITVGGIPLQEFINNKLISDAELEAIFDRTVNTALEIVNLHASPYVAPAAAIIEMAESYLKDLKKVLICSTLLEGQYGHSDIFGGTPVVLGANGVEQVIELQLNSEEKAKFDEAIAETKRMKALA

Regarding `CN1CC=C(c2c[nH]c3ccc(Br)cc23)CC1`, the values for the growth inhibition in experiment [1] and in experiment [4] were 80% (active) and 88% (active), respectively. The values for the inhibition in experiment [2] and in experiment [3] were -3% (inactive) and 1% (inactive), respectively. In addition, the result in experiment [5], in experiment [6], in experiment [7] and in experiment [8] was inactive.
Regarding `O=C(/C=C/c1ccc(Cl)c(Cl)c1)N1CCC(CN2CC[C@H](c3c[nH]c4ccccc34)[C@@H](O)C2)CC1`, the values for the growth inhibition in experiment [1] and in experiment [4] were 14% (inactive) and 99% (active), respectively. Further, the inhibition in experiment [2] was 37% (inactive); in experiment [3] it was -7% (inactive). For the same compound, the result in experiment [5], in experiment [6], in experiment [7] and in experiment [8] was inactive.
For the compound `COC(C(=O)OCCC1CCCN1C)(c1ccccc1)C1CCCCC1` (configuration not stated), the growth inhibition in experiment [1] is 5% (inactive); in experiment [4], 100% (active). In addition, the inhibition was 3% (inactive) in experiment [2] and 4% (inactive) in experiment [3]. Besides, the result in experiment [5], in experiment [6], in experiment [7] and in experiment [8] was inactive.
Regarding `CCCCCCC(C)(C)c1cc(O)c2c(c1)OC(C)(C)c1ccncc1-2`, the growth inhibition in experiment [1] was 99% (active); in experiment [4] it was 95% (active). For the same compound, the inhibition in experiment [2] was 4% (inactive); in experiment [3], 1% (inactive). Also, the result in experiment [5], in experiment [6], in experiment [7] and in experiment [8] was inactive.
Take `CN(C)CCCOc1ccc(CN2CCC(c3c[nH]c4ccc(NCC5CCCCC5)cc34)CC2)cc1`: the growth inhibition in experiment [1] and in experiment [4] was 99% (active) each time. In addition, the figures for the inhibition in experiment [2] and in experiment [3] were 58% (active) and 3% (inactive), respectively. Moreover, the outcome in experiment [5], in experiment [6], in experiment [7] and in experiment [8] was inactive.
As for `COc1nc(N)ncc1C(=O)NC1CN2CCC1CC2` (configuration not stated), the growth inhibition is 0% (inactive) in experiment [1] and 92% (active) in experiment [4]. For the same compound, the inhibition in experiment [2] was 26% (inactive); in experiment [3], -1% (inactive). For the same compound, the outcome in experiment [5], in experiment [6], in experiment [7] and in experiment [8] was inactive.
In the case of `O=C(c1ccccc1)[C@H]1C[C@@H]1CN1CC=C(c2c[nH]c3ccccc23)CC1`, the growth inhibition in experiment [1] is 73% (active); in experiment [4], 95% (active). The figures for the inhibition in experiment [2] and in experiment [3] were 4% (inactive) and -6% (inactive), respectively. Also, the outcome in experiment [5], in experiment [6], in experiment [7] and in experiment [8] was inactive.
For the compound `CN(C)c1cccc(CN2CC=C(c3c[nH]c4ccc(Cl)cc34)CC2)c1`, the growth inhibition in experiment [1] was 87% (active); in experiment [4], 93% (active). Also, the inhibition is 40% (inactive) in experiment [2] and 3% (inactive) in experiment [3]. Besides, the outcome in experiment [5], in experiment [6], in experiment [7] and in experiment [8] was inactive.
Consider `COCCNCc1cccc(-c2ccc(CN(C(=O)NC3CCCCC3)C3CCN(Cc4ccccc4)CC3)cc2)c1`, for which the growth inhibition in experiment [1] is 31% (inactive); in experiment [4], 101% (active). In addition, the values for the inhibition in experiment [2] and in experiment [3] were 32% (inactive) and 6% (inactive), respectively. Further, the outcome in experiment [5], in experiment [6], in experiment [7] and in experiment [8] was inactive.
As for `COCCNCc1cccc(-c2ccccc2CN(C(=O)Nc2ccccc2)C2CCN(Cc3ccccc3)CC2)c1`, the figures for the growth inhibition in experiment [1] and in experiment [4] were 51% (active) and 96% (active), respectively. Besides, the inhibition in experiment [2] was 30% (inactive); in experiment [3], 1% (inactive). Moreover, the outcome in experiment [5], in experiment [6], in experiment [7] and in experiment [8] was inactive.
Consider `O=C(/C=C/c1ccc(Cl)c(Cl)c1)N1CC[C@H]2C[C@H](N3CCC(c4c[nH]c5ccccc45)CC3)CC[C@@H]2C1`, for which the growth inhibition was 99% (active) in experiment [1] and 100% (active) in experiment [4]. Besides, the values for the inhibition in experiment [2] and in experiment [3] were 31% (inactive) and 0% (inactive), respectively. In addition, the outcome in experiment [5], in experiment [6], in experiment [7] and in experiment [8] was inactive.
For the compound `OC(CNC1CCCCCCC1)c1ccc(Cl)c(Cl)c1` (configuration not stated), the growth inhibition is 99% (active) in experiment [1] and 100% (active) in experiment [4]. Further, the inhibition in experiment [2] was 17% (inactive); in experiment [3], -5% (inactive). Besides, the result in experiment [5], in experiment [6], in experiment [7] and in experiment [8] was inactive.
On to `O=C1NCN(c2ccc(O)cc2)C12CCN(CCCC(c1ccc(F)cc1)c1ccc(F)cc1)CC2`, for which the results for the growth inhibition in experiment [1] and in experiment [4] were 34% (inactive) and 94% (active), respectively. For the same compound, the inhibition in experiment [2] is 20% (inactive); in experiment [3], 2% (inactive). Moreover, the result in experiment [5], in experiment [6], in experiment [7] and in experiment [8] was inactive.
Consider `CS(=O)(=O)Nc1ccc2[nH]cc(C3C[C@H]4CC[C@@H](C3)N4CC3CCC(NC(=O)/C=C/c4ccc(Cl)c(Cl)c4)CC3)c2c1` (some centres not stated), for which the results for the growth inhibition in experiment [1] and in experiment [4] were 50% (active) and 101% (active), respectively. Moreover, the results for the inhibition in experiment [2] and in experiment [3] were 3% (inactive) and 7% (inactive), respectively. Moreover, the outcome in experiment [5], in experiment [6], in experiment [7] and in experiment [8] was inactive.
As to `O=C(NC1CCC(CN2CCC(c3c[nH]c4ccccc34)CC2)CC1)c1cc2ccccc2s1` (configuration not stated), the growth inhibition is 43% (inactive) and 68% (active) in experiment [1]; 98% (active) and 101% (active) in experiment [4]. Besides, the inhibition was 44% (inactive) in experiment [2]; 4% (inactive) and 5% (inactive) in experiment [3]. Besides, the outcome in experiment [5], in experiment [6], in experiment [7] and in experiment [8] was inactive.
With `O=[N+]([O-])c1ccc(Oc2c(Cl)cc(S(=O)(=O)N3CCC(CN4CCC(c5c[nH]c6ccccc56)CC4)CC3)cc2Cl)c(Cl)c1`, the growth inhibition in experiment [1] was 83% (active); in experiment [4], 100% (active). In addition, the inhibition in experiment [2] is 43% (inactive); in experiment [3], -1% (inactive). The result in experiment [5], in experiment [6], in experiment [7] and in experiment [8] was inactive.
With `COc1cc(NCCCNC(=O)c2cn(Cc3ccccc3)c3ccccc23)nc2ccccc12`, the figures for the growth inhibition in experiment [1] and in experiment [4] were 66% (active) and 101% (active), respectively. For the same compound, the inhibition in experiment [2] is 13% (inactive); in experiment [3], 0% (inactive). Also, the result in experiment [5], in experiment [6], in experiment [7] and in experiment [8] was inactive.
With `CCOC(C(=O)OCC1CCCN1C)(c1ccccc1)c1ccccc1` (configuration not stated), the growth inhibition in experiment [1] is 3% (inactive); in experiment [4], 97% (active). The inhibition is 13% (inactive) in experiment [2] and 6% (inactive) in experiment [3]. Also, the result in experiment [5], in experiment [6], in experiment [7] and in experiment [8] was inactive.
As to `COc1ccc(OC)c(C(O)CNC(C)C)c1` (configuration not stated), the growth inhibition in experiment [1] is -2% (inactive); in experiment [4], 96% (active). Moreover, the inhibition in experiment [2] was 3% (inactive); in experiment [3] it was -9% (inactive). The result in experiment [5], in experiment [6], in experiment [7] and in experiment [8] was inactive.
